# CYP2C9 inhib – blocks human cytochrome P450 2C9. CYP2C9 Supersomes, luciferin-H conversion, luminescence. inhibition, % at 5 µM. 96,000 tested, 20% active;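 active means blocking of liver enzyme CYP2C9 beyond about 50% at 5 µM, limit read from the data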
# Target sequence (P11712 whole entry, looked up): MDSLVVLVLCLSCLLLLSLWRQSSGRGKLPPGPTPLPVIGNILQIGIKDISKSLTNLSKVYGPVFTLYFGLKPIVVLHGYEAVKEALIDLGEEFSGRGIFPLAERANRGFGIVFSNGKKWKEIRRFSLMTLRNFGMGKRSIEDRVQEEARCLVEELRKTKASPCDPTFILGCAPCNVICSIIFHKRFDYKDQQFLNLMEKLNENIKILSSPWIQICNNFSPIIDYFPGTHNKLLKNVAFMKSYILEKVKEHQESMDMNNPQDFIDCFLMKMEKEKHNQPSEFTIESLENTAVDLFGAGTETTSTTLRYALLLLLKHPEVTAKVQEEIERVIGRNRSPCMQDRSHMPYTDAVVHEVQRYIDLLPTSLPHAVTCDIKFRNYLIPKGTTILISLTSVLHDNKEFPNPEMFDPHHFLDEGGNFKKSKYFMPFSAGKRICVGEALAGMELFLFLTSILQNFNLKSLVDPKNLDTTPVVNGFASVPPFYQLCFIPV
# CYP2C9 act – increases human cytochrome P450 2C9 activity | P11712 | 96,000 tested, 1.4% active | activation factor at 5 µM | recombinant CYP2C9, luciferin-H conversion, luminescence; stronger effect = higher value; factor 1 = untreated enzyme, 0 = blocked;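 active means activation factor of 2 or more for CYP2C9 at a 5 µM dose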;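 further: 0 = sulfaphenazole-blocked wells and 1 = vehicle-only wells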
# CYP2C19 inh – human CYP2C19 inhibition | P33261 | 96,000 tested, 21% active | CYP2C19 Supersomes, luciferin-H EGE luminescence, 30 min | inhibition, % at 5 µM;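 active means CYP2C19 inhibition above a set limit at 5 µM in the primary screen, cut at about 50% in these data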;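 further: plate controls were negative control wells for no effect and 2.5 mM tranylcypromine positive control for full effect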
# Pyk2 oligo antag – Pyk2 (human) oligomerization antagonism; Q14289; Q293 cells, Pyk2 FERM NanoBiT luminescence; stronger effect = lower value; z-score (the deposit names both 25 µM and 10 µM); 99,000 tested, 0.83% active; AID 1347419;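 active means Z-score of -3 or lower, scaled per plate to the spread of control and sample wells; inactive means z-score above -3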;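 further: negative z-score means lost luminescence so less FERM oligomerization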
# CYP2C19 activ – activators of human cytochrome P450 2C19. recombinant CYP2C19, luciferin-H EGE luminescence; stronger effect = higher value; 0 = fully inhibited enzyme, 1 = untreated enzyme. activation factor at 5 µM. 96,000 tested, under 10 active;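 active means activation factor of at least 2 at 5 µM in the primary screen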;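 further: 0 = wells with 2.5 mM tranylcypromine and 1 = vehicle-only wells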
# Cav3 T inh – human Cav3.2 channel inhibition, primary screen; B-score at 10 µM; Cav3.2-expressing cells, Fluo-4 calcium fluorescence FDSS; stronger effect = lower value; 100,000 tested, 4% active; O95180;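 active means single-dose well whose peak fluorescence ratio is a statistical outlier from its plate by either plate-standardised score or position-corrected B-score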
# * = called active by the depositor; x = no result shown. This is a sample that favours compounds with a hit; in the whole collection about 27% have one here.
SMILES,CYP2C9 inhib,CYP2C9 act,CYP2C19 inh,Pyk2 oligo antag,CYP2C19 activ,Cav3 T inh
CCn1c(C)cc(/C=C2\SC(=O)N(CC(=O)Nc3ccc(C)c(C)c3)C2=O)c1C,16,0.8,57*,-0.35,0.4,-1.3
CCOC(=O)c1ccc(NC(=O)c2nc[nH]c2C(=O)N[C@@H](CC(C)C)C(=O)OCc2ccccc2)cc1,x,x,x,x,x,-0.12
COc1ccc(N(C(=O)c2ccco2)S(=O)(=O)c2cc(OC)ccc2OC)cc1,72*,0.3,25,0.17,0.8,0.24
CCC1(C)Cc2c(sc3nc4n(c(=O)c23)CCS4)CO1 (stereo not drawn),51*,0.5,64*,0.63,0.4,0.052
CC1=C(C(=O)OC2CCCCC2)C(c2ccco2)C2=C(CC(C)(C)CC2=O)N1 (stereo not drawn),3,1,1,-3.3*,1,-2.6
COc1cc2c3nnc(-c4ccc(F)cc4)c-3cn(Cc3cccc(C)c3)c2cc1OC,10,0.9,-11,x,1.1,-3.6*
CCOC(=O)c1[nH]c2ccc(OC)cc2c1NC(C)=O,-14,1.1,-15,-1.1,1.2,-0.092
Cn1cccc1C(=S)N=P(C1CCCCC1)(N1CCOCC1)N1CCOCC1,-11,1.1,12,-0.06,0.9,-0.14
O=C(CCc1nc(-c2ccccc2)no1)NCc1ccco1,59*,0.4,57*,2,0.4,-0.29
COC(=O)NCc1ccc(CNC(=O)OC)cc1,0,1,4,1.4,1,-0.17
COc1ccc(S(=O)(=O)Nc2cccc(NC(C)=O)c2)cc1,30,0.7,95*,0.22,0,-0.2
COC(=O)C1C(=O)c2c([nH]c(C(=O)OC3CCCC3C)c2C)CC1C (stereo not drawn),56*,0.4,9,x,0.9,-2.3
CN(C)/C=N/c1c(C#N)cnn1-c1ncnc2sc(-c3ccccc3)cc12,92*,0.1,87*,-2.3,0.1,-0.27
Cc1nc(Cl)c(C(=O)NC(=O)Nc2cccc(C(F)(F)F)c2)c(C)c1[N+](=O)[O-],x,x,x,-1.3,x,-0.044
CCOc1ccc(-c2noc(-c3ccncc3)n2)cc1OCC,80*,0.2,70*,-0.02,0.3,0.54
CCc1nnc(NC(=O)c2ccc(Cl)c(S(=O)(=O)N3CCc4ccccc43)c2)s1,81*,0.2,75*,-2.8,0.3,-3.7
CCOc1ccc(S(=O)(=O)N2CCN(C(=O)c3cccn3C)CC2)cc1,22,0.8,64*,0.65,0.4,x
Cc1ccc(OCC(=O)N2CCC(N3CCCCCC3)CC2)cc1,-8,1.1,-1,0.91,1,0.47
O=C1CSC(c2ccccc2F)N1c1ccccc1 (stereo not drawn),x,x,x,-0.31,x,-5.2
O=C(Cc1csc(Nc2nc(=S)[nH]c3ccccc23)n1)NCc1cccc(Cl)c1,83*,0.2,31,-1.1,0.7,x
CC(=O)C1=C(O)C(=O)N(Cc2ccco2)C1c1ccccc1 (stereo not drawn),-8,1.1,-24,0.72,1.2,0.28
COc1ccc(-n2c(Cc3ccccc3)nnc2SCC(=O)N2CCCc3ccccc32)cc1,x,x,x,-1.2,x,-8.5*
CCOc1ccc(-c2nnc(N3CCCCC3)c3ccccc23)cc1,44,0.6,39,-1.7,0.6,-3.2
CCCCCn1c(CN2CCN(c3cccc(Cl)c3)CC2)nc2c1c(=O)n(C)c(=O)n2C,55*,0.5,22,-0.02,0.8,-4.1
CCCCC(=O)Nc1ccc(C(=O)NNC(=O)c2ccccc2Br)cc1,2,1,-15,-0.51,1.2,0.091
SMILES,CYP2C9 inhib,CYP2C9 act,CYP2C19 inh,Pyk2 oligo antag,CYP2C19 activ,Cav3 T inh
O=C(NCCc1cccs1)C12CN(Cc3ccccc3)CC1C(c1cccc([N+](=O)[O-])c1)=NO2 (stereo not drawn),73*,0.3,50,x,0.5,-2.3
COc1ccc(C(=O)Nc2nc(-c3ccc([N+](=O)[O-])cc3)c(-c3ccccc3)s2)cc1,x,x,x,-0.22,x,0.44
COC(=O)c1ccccc1NC(=O)C1CCCN(S(=O)(=O)c2ccc(F)cc2)C1 (stereo not drawn),80*,0.2,90*,0.85,0.1,-2.3
CCCSc1nc(N)nc(-c2cccs2)c1C#N,73*,0.3,40,-2.5,0.6,x
c1ccc(Oc2cccc(OCCn3cncn3)c2)cc1,68*,0.3,95*,-0.47,0.1,0.14
O=C(CN(Cc1ccc2c(c1)OCO2)C(=O)c1cnsn1)NC1CCCC1,27,0.7,88*,0.93,0.1,x
C=CCNC(=O)c1ccccc1NC(=O)c1ccc(Cl)c(S(=O)(=O)Nc2ccccc2)c1,62*,0.4,62*,-3.8*,0.4,-2
COC(=O)CN1C(c2ccccc2)=Nc2ccc(Cl)cc2C1c1ccccc1 (stereo not drawn),20,0.8,25,-3*,0.7,-6.7*
Cc1ccc(CNC(=O)CN(Cc2ccccc2)S(C)(=O)=O)cc1,x,x,x,1,x,-0.19
Cc1sc(NC(=O)c2ccco2)c(C(c2cccnc2)N2CCN(c3ccc(F)cc3)CC2)c1C (stereo not drawn),99*,0,95*,x,0,-1.3
CCC(C)(CC(=O)N(C)CCC#N)c1ccccc1 (stereo not drawn),18,0.8,45,1.7,0.6,0.016
Cc1ccccc1N1C(=O)c2cccc3c(N(C)CCO)ccc(c23)C1=O,15,0.9,50*,-2,0.5,-4.3*
Cc1cccc(-c2noc(CCCC(=O)Nc3cccnc3)n2)c1,12,0.9,18,2.5,0.8,x
CCN1C(=O)c2cccc3c(NC(=O)c4ccc(S(=O)(=O)N(C)C)cc4)ccc1c23,36,0.6,13,-1.1,0.9,0.5
O=C(NCc1ccccc1)C(c1cccs1)N(Cc1cccs1)C(=O)c1cnccn1 (stereo not drawn),23,0.8,40,-0.86,0.6,1.4
CCCc1nc(SCC(=O)N2CCc3ccccc3C2)c2ccccc2n1,78*,0.2,57*,-0.71,0.4,-2.5
COc1ccc(C2CC(c3ccc(Cl)cc3)n3nc(N)nc3N2)cc1 (stereo not drawn),-4,1,38,x,0.6,1.4
COCCOC(=O)C1=C(C)NC(=O)NC1c1c(F)cccc1Cl (stereo not drawn),-2,1,30,0.09,0.7,0.42
COC(=O)c1cc(CSc2nnc(NC3CCCCC3)s2)oc1C,48,0.5,45,0.09,0.5,-2.6
Cc1ccc(C(c2nnnn2C2CCCCC2)N2CCN3CCCC3C2)cc1 (stereo not drawn),-23,1.2,2,1.3,1,-0.13
COC(=O)c1ccc(CSc2nc3c(cnn3-c3ccc(Cl)cc3)c(=O)[nH]2)o1,76*,0.2,90*,-2.7,0.1,0.11
O=C(CSc1nc2ccccc2s1)NCCCN1CCOCC1,5,0.9,21,-0.28,0.8,-0.77
CS(=O)(=O)c1ccc(Cl)c(NC(=O)COC(=O)CNC(=O)c2ccc(Br)o2)c1,-29,1.3,-20,0.57,1.2,-0.81
O=c1c2c(nc3n1CCCCC3)sc1c(O)c(Br)ccc12,16,0.8,-5,-1.5,1,1.2
CCCC(=O)Nc1ccc(C(=O)Nc2nnc(COCC)s2)cc1,x,x,x,-0.22,x,1.1
N=C1/C(=C\c2ccc(SCc3ccco3)o2)C(=O)N=C2SC=NN12,74*,0.3,-5,0.35,1,0.0014
